A selection: hits, their analogues and other compounds. The true share with any hit is near 2.9%.
Cardio protect: myocardial damage modulation in H9c2 cells. H9c2 cardiomyocytes, H2O2 injury protection, ATPLite, 2 h. protection from H2O2 cell death, % at 20 µM. hit rate 0.63% among 360,000. AID 588492;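 active = compounds giving at least 50% protection of heart cells from peroxide-induced death in the single-dose screen, raw or plate-pattern-corrected value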;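 also: 0% = DMSO wells with peroxide and 100% = DMSO wells without peroxide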
APOBEC3A inh: inhibitors of human APOBEC3A DNA deaminase; recombinant A3A, FAM/TAMRA ssDNA deamination fluorescence; hit rate 0.41% among 330,000; inhibition, % at 20 µM; P31941;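 active = at least 40% inhibition at 20 µM here, with at most 30% in a related deaminase screen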;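 also: plate controls were A3A with DMSO for no effect and wells lacking A3A enzyme for full effect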
Target sequence (P31941 whole entry, looked up): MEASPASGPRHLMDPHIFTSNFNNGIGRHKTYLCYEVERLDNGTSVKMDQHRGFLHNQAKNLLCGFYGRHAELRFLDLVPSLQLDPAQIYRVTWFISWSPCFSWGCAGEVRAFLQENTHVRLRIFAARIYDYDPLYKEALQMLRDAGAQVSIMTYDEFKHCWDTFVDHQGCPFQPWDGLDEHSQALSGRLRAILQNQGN
PfG6PD inh: PfG6PD (Plasmodium falciparum) enzyme inhibition; PfGluPho enzyme, NADPH resazurin-diaphorase fluorescence; inhibition, % at 20 µM; AID 504690; hit rate 0.78% among 350,000;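 active = inhibition reaching at least a set limit at 20 µM in the primary screen, cut at about 59% in these data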;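 also: 0% = DMSO wells with substrate and 100% = DMSO wells lacking glucose-6-phosphate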
NadD block: blocks S. aureus nicotinate mononucleotide adenylyltransferase | purified NadD enzyme, colorimetric absorbance read-out | inhibition, % at 20 µM | hit rate 0.78% among 360,000; in the data active = inhibition above about 26%
TAG inh: triacylglycerol accumulation inhibition. inhibition, % at 12.5 µM. hit rate 0.66% among 230,000. H9c2 cells, Nile Red lipid (TAG) fluorescence; cells loaded with 200 µM oleic acid;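 active = pattern-corrected inhibition of lipid staining of at least 50% with the nuclear-stain viability signal not falling by more than 50%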;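 also: 0% = DMSO wells and 100% = triacsin C control wells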
A3G deaminase: blocks human APOBEC3G single-stranded DNA deamination | Q9HC16 | recombinant A3G, ssDNA deamination FAM/TAMRA fluorescence | inhibition, % at 20 µM | hit rate 0.28% among 330,000;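 active = inhibition of at least 40% at 20 µM, with no more than 30% in the related APOBEC3A deaminase screen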;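 also: plate controls were DMSO wells with A3G for no effect and wells lacking A3G enzyme for full effect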
Target sequence (Q9HC16 whole entry, looked up): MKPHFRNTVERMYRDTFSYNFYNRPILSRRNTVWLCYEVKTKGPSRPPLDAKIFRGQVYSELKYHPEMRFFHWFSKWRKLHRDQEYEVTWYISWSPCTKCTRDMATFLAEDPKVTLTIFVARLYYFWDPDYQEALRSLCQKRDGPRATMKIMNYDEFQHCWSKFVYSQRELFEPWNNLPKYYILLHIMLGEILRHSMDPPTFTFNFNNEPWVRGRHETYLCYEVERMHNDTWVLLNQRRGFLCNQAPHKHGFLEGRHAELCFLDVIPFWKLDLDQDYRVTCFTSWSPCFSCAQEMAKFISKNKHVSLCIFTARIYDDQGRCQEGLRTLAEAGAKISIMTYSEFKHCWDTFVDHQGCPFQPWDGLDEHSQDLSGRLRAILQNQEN
PfGluPho conf: PfG6PD inhibition, single-dose confirmed | shares compounds with PfG6PD inh | AID 504753 | hit rate 34% among 2,400 | inhibition, % at 20 µM | recombinant PfGluPho, NADPH-diaphorase-resazurin fluorescence;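 active = inhibition of at least 50% at 20 µM in any single replicate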;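 also: 0% = DMSO with substrate and 100% = DMSO lacking glucose-6-phosphate substrate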
Diaphorase 10uM: diaphorase inhibition or oxidation at 10 uM NADPH. shares compounds with PfG6PD inh. diaphorase-coupled resazurin reduction, fluorescence, NADPH 10 uM. inhibition, % at 20 µM. hit rate 39% among 820;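 active = average inhibition reaching 50% or more with the compound at 20 µM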;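 also: resorufin red fluorescence formed as diaphorase reduces resazurin using NADPH; 0% = DMSO with enzyme and 100% = DMSO without enzyme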
Diaphorase 30uM: counter-screen for P. falciparum G6PD inhibitors: diaphorase inhibitors, oxidizers | shares compounds with PfG6PD inh | Diaphorase/resazurin coupled assay, resorufin fluorescence, 30 uM NADPH | inhibition, % at 20 µM | hit rate 29% among 820 | AID 504863;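 active = inhibition averaging 50% or more, tested at 20 µM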;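 also: 0% = DMSO with enzyme and 100% = DMSO wells lacking diaphorase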
Active calls of the source: *.

Results for CC(C)(C)c1ccc(S(=O)(=O)NCC(=O)N2CCN(Cc3ccccc3)CC2)cc1 ?
Cardio protect: -6; APOBEC3A inh: 0; PfG6PD inh: 6; NadD block: 3; A3G deaminase: -3

What do the screens show for `CC(C)(C)c1ccc(OCc2ccc(C(=O)NCc3cccnc3)o2)cc1`?
Cardio protect: -15; APOBEC3A inh: -1; PfG6PD inh: 11; NadD block: -5; A3G deaminase: -4

Results for COc1ccc(NC(C)=O)cc1S(=O)(=O)N(C)Cc1c(C)nn(-c2ccccc2)c1C ?
Cardio protect: 6; APOBEC3A inh: 8; PfG6PD inh: -11; NadD block: -3; TAG inh: -18; A3G deaminase: -2

What do the screens show for `Cc1ccc(C(=O)N2CCN(c3ccc(C(F)(F)F)cn3)CC2)o1`?
Cardio protect: -3; APOBEC3A inh: -3; PfG6PD inh: -2; NadD block: 6; TAG inh: -17; A3G deaminase: -4

Results for CN1/C(=C\C(=O)c2cccs2)Sc2ccccc21 ?
Cardio protect: -28; APOBEC3A inh: -2; PfG6PD inh: 105*; NadD block: -1; TAG inh: 10; A3G deaminase: 3; PfGluPho conf: 62*; Diaphorase 10uM: 41; Diaphorase 30uM: 35

Results for CCNc1ccccc1CP(=O)(c1ccccc1)c1ccccc1O (stereo unspecified) ?
APOBEC3A inh: 0; PfG6PD inh: 81*; A3G deaminase: 31; PfGluPho conf: 87*; Diaphorase 10uM: 44; Diaphorase 30uM: 23

What do the screens show for `Cc1[nH]c(-c2ccccn2)nc(=S)c1Cl`?
Cardio protect: 59*; APOBEC3A inh: 0; PfG6PD inh: 69*; NadD block: 0; TAG inh: -4; A3G deaminase: 1; PfGluPho conf: 5

What do the screens show for `CC(=O)Nc1ccc2sn(-c3ccccc3)c(=O)c2c1`?
Cardio protect: -27; PfG6PD inh: 126*; NadD block: 19; TAG inh: 19; PfGluPho conf: 105*; Diaphorase 10uM: -12; Diaphorase 30uM: 11

Results for O=C(c1ccc2c(c1)N(Cc1ccccc1)C(=O)c1ccccc1S2)N1CCCC1 ?
Cardio protect: -5; APOBEC3A inh: 3; PfG6PD inh: 102*; NadD block: -8; A3G deaminase: -1; PfGluPho conf: 72*; Diaphorase 10uM: 62*; Diaphorase 30uM: 63*

Results for O=[N+]([O-])c1ccc2nc(-c3ccccc3)[nH]c2c1 ?
Cardio protect: -16; APOBEC3A inh: -3; PfG6PD inh: 68*; NadD block: -5; A3G deaminase: -7; PfGluPho conf: 21

How did COc1ccccc1Cn1c(/C=C/c2ccccc2)nc2ccccc21 do in these assays?
Cardio protect: -25; APOBEC3A inh: 3; PfG6PD inh: 67*; NadD block: 9; A3G deaminase: -3; PfGluPho conf: 3

What do the screens show for `CC1(OC(=O)CCc2ccccc2)C(=O)C=C2C=C(c3ccc(C#N)cc3)N(c3ccccc3)C=C2C1=O` (stereo unspecified)?
Cardio protect: 8; APOBEC3A inh: -4; PfG6PD inh: 72*; NadD block: 16; TAG inh: 5; A3G deaminase: -14; PfGluPho conf: 23

What do the screens show for `Cc1cc(C)c(NC(=O)c2ccccc2CCc2ccccc2)c(C)c1`?
Cardio protect: -9; APOBEC3A inh: 0; PfG6PD inh: 4; NadD block: -3; A3G deaminase: 0

Results for COc1cccc(NC(=O)C2CC2(c2cccc(OC)c2)c2cccc(OC)c2)c1 (stereo unspecified) ?
Cardio protect: 3; APOBEC3A inh: 3; PfG6PD inh: 111*; NadD block: -10; A3G deaminase: -3; PfGluPho conf: 43

What do the screens show for `O=C(CC1SC2=NCCN2C1=O)Nc1ccc(Br)cc1` (stereo unspecified)?
Cardio protect: -2; APOBEC3A inh: -4; PfG6PD inh: -2; NadD block: -1; A3G deaminase: -2

What do the screens show for `CC(C)c1ccc(-n2nnnc2SCC(=O)NC2CC2)cc1`?
Cardio protect: -8; APOBEC3A inh: -2; PfG6PD inh: 6; NadD block: 0; TAG inh: 0; A3G deaminase: -9

How did C[C@@H]1CN([C@@H](C)CO)C(=O)CCCn2nncc2CO[C@H]1CN(C)Cc1cccnc1 do in these assays?
Cardio protect: 11; PfG6PD inh: -4; NadD block: -3; TAG inh: -8

How did COc1ccc(C)cc1N1C(=N)/C(=C2/Nc3ccccc3S2)C(c2ccccc2)C1=O (stereo unspecified) do in these assays?
Cardio protect: -3; PfG6PD inh: 9; NadD block: 18

How did O=C(c1ccccc1Cl)N(C(=O)c1ccccc1Cl)c1nccc(-c2cccs2)n1 do in these assays?
Cardio protect: 6; APOBEC3A inh: 0; PfG6PD inh: 110*; NadD block: -5; A3G deaminase: -1; PfGluPho conf: 69*; Diaphorase 10uM: 73*; Diaphorase 30uM: 65*

Results for CNCc1ccccc1Sc1ccc(O)c(O)c1 ?
Cardio protect: -21; PfG6PD inh: 98*; NadD block: 5; PfGluPho conf: 95*; Diaphorase 10uM: 72*; Diaphorase 30uM: 61*

Results for COc1ccc(CN(C)S(=O)(=O)c2nnc(NC(=O)c3ccccc3Br)s2)cc1 ?
Cardio protect: -5; APOBEC3A inh: -1; PfG6PD inh: -4; NadD block: -1; A3G deaminase: -5

What do the screens show for `O=C(CSc1nc2ccccc2c(=O)[nH]1)N1CCN(c2ccccc2)CC1`?
Cardio protect: 42; APOBEC3A inh: -6; PfG6PD inh: -5; NadD block: 6; TAG inh: 18; A3G deaminase: 16

How did NC(=O)CN1C(=O)NC2(CCOc3ccccc32)C1=O (stereo unspecified) do in these assays?
Cardio protect: 4; APOBEC3A inh: 0; PfG6PD inh: -2; NadD block: -4; A3G deaminase: -2

How did CCc1nc2ccc(C(=O)NCCc3ccc(OC)c(OC)c3)cc2nc1CC do in these assays?
Cardio protect: 2; APOBEC3A inh: -2; PfG6PD inh: 3; NadD block: 10; A3G deaminase: -2
